Screening results deposited in PubChem by National Center for Advancing Translational Sciences (NCATS).
Shown are actives, neighbours in structure and some others; about 4.2% of the full set was active somewhere.
D1 potentiator: Potentiators of Human D1 Dopamine Receptor: qHTS | D(1A) dopamine receptor (Homo sapiens), P21728 | HEK293 TREx D1 cells, calcium flux, dopamine EC20 potentiation | potentiation, % at 10 µM | 360,000 tested, 0.036% active | AID 504651, 2011; in the data active means potentiation above about 30%
Target sequence (P21728 whole entry, looked up): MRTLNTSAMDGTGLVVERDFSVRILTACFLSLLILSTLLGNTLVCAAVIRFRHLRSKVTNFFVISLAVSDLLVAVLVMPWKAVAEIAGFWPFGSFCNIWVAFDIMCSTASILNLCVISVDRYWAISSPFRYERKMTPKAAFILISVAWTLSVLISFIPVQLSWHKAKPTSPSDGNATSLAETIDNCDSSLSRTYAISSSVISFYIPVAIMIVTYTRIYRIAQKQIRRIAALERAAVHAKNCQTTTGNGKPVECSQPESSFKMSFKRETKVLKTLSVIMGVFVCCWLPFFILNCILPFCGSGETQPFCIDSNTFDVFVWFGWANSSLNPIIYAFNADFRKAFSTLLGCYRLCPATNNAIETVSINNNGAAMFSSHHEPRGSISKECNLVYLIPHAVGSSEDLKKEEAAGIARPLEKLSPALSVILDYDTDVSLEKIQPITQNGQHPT
TRPV1 potentiator: HTS Assay for Compounds that Act as Potentiators of the Vanilloid Receptor 1; 320,000 tested, 0.02% active; TRPV1-expressing cells, Fluo-8 calcium influx, capsaicin EC20 potentiation; potentiation, % at 8.33 µM; in the data active means potentiation above about 80%; inconclusive means between about 30% and that limit
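TRPV1-expressing cells were cultured overnight at 35.5C and loaded with Fluo-8 calcium dye for 40 to 90 min at room temperature. After a 10 s baseline, compound was added and calcium influx was read kinetically for 3 min (ex 480/em 520 nm).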
D1 ag: Allosteric Agonists of the Human D1 Dopamine Receptor: qHTS; AID 504660, 2011; 360,000 tested, 1% active; D(1A) dopamine receptor (Homo sapiens), P21728; activation, % at 2 µM; HEK293 T-REx D1 cells, calcium flux, agonist mode; in the data active means activation above about 30%
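Inducible HEK293 T-REx D1 cells, force-coupled to calcium signalling, were plated at 4000 cells/well with tetracycline and held overnight at 30 C. After no-wash calcium dye loading, compound-evoked calcium rise over 180 s flagged agonists.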
TRPV1 agonist: HTS Assay for Compounds that Act as Agonists of the Vanilloid Receptor 1 | TRPV1-expressing cells, Fluo-8 calcium influx, agonist mode | activation, % at 8.33 µM | 320,000 tested, 0.19% active | AID 540275, 2011; in the data active means activation above about 80%; inconclusive means between about 30% and that limit
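Cells expressing TRPV1 were dye-loaded with Fluo-8 and read kinetically: 10 s baseline, 3 min after compound (agonist portion), then 2 min after EC20 capsaicin (allosteric enhancer portion). Calcium-bound dye fluorescence at 480/520 nm.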
D1 antagonist: Antagonist of Human D 1 Dopamine Receptor: qHTS | activity change, negative = inhibition, % at 10 µM | 360,000 tested, 3.2% active | HEK293 TREx D1 cells, calcium flux, dopamine EC80; hits give low values | D(1A) dopamine receptor (Homo sapiens), P21728 | AID 504652, 2011; in the data active means activity change below about -30%
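Calcium flux readout: force-coupled, inducible Hek293 Trex D1 line, cells induced overnight at 30 C with tetracycline, dye-loaded 30–90 min at RT. Antagonism scored against EC80 dopamine challenge given 180 s after compound.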
Hits are given with their value; . = inactive; ? = inconclusive; / = not tested or not shown.

SMILES	D1 potentiator	TRPV1 potentiator	D1 ag	TRPV1 agonist	D1 antagonist
O=C(NCc1ccc(F)cc1)C1CCCCN1S(=O)(=O)c1ccc(F)cc1 (stereo not given)	.	/	.	/	.
COc1cc(C2C(C#N)=C(N)Oc3cc(O)ccc32)cc2c1OCO2 (stereo not given)	.	.	.	.	.
Cc1ccc(SCCC(=O)OCn2nnc3ccccc3c2=O)cc1	.	.	.	.	.
CCOc1ccc(NC(=O)CCc2c(C)nc3nc(-c4cc(OC)cc(OC)c4)nn3c2C)cc1	.	/	.	/	.
Cn1c(=O)c(=O)n(C)c2cc(S(=O)(=O)N3CCN(c4ccccc4)CC3)ccc21	.	/	.	/	.
COc1ccc(CCNC(=O)c2ccc3c(c2)CCN3S(=O)(=O)c2ccccc2)cc1	.	/	.	/	.
COc1cc2c(cc1OC)C(COc1ccccc1OC)N(C(=O)C(C)(C)C)CC2 (stereo not given)	.	.	.	.	.
CCc1ccc(NC(=O)CCc2nnc3n(C)c(=O)c4sccc4n23)cc1	.	/	.	/	.
COC(=O)c1ccc(Nc2ncnc3c2cnn3-c2cccc(C)c2)cc1	.	.	.	.	-38
CCOC(=O)c1c(C)n(S(=O)(=O)c2ccc(C)cc2)c2ccc(NS(=O)(=O)c3ccc(C)cc3)cc12	.	/	.	/	.
COC(=O)c1ccc(Nc2ncnc3c2nc2n3CCCC2)cc1	.	/	.	/	.
Cc1cc(OCCN2CCOCC2)ccc1Cl	.	.	.	.	-93.9
Cc1cccc(Cl)c1NC(=S)NN	.	.	.	.	-42
COC(=O)c1ccc(NC(=O)C2CCCN(S(C)(=O)=O)C2)cc1 (stereo not given)	.	.	.	.	-33
O=C(NCCc1ccccn1)c1cccc(S(=O)(=O)N2CCc3ccccc32)c1	.	.	.	.	-35.6
Cc1cc(C)nc(NC2=NCC(=O)N2c2cc(Cl)cc(Cl)c2)n1	.	.	.	.	.
CN(c1ccccc1)S(=O)(=O)c1ccc2[nH]c(=O)oc2c1	.	.	.	.	.
COc1ccc(-c2cn3c(C)c(C(=O)N4CCc5ccccc5C4)sc3n2)cc1	.	.	.	.	-31
N#Cc1ccc(S(=O)(=O)N2CCCN(c3ccc(C(F)(F)F)cn3)CC2)cc1	.	.	.	81	-36
CCOC(=O)N1CCc2c(sc3c2c(=O)n(Cc2ccccc2)c(=O)n3Cc2cccc(Cl)c2)C1	.	/	.	/	.
Cc1ccccc1CNC(=O)CN1CCSc2ccccc21	.	/	.	/	-31
COc1ccc(CCN2CC34C=CC(O3)C(C(=O)NCc3ccccc3Cl)C4C2=O)cc1OC (stereo not given)	.	.	.	.	.
O=C(c1cccc(S(=O)(=O)N2CCc3ccccc32)c1)N1CCc2ccccc2C1	/	.	.	.	-82.3
O=C(NC1CC(=O)N(c2cccc(F)c2)C1)C1CC1 (stereo not given)	.	/	.	/	/
CCCCCCCCCCOC(=O)Cn1c(COc2cccc(C)c2)[n+](C)c2ccccc21	.	.	116.0	.	.
SMILES	D1 potentiator	TRPV1 potentiator	D1 ag	TRPV1 agonist	D1 antagonist
Cc1c(Cl)cccc1NC(=O)CSc1nc(=O)n(CCN2CCOCC2)c2c1CCC2	.	/	.	/	/
O=C(Nc1ccccc1)Nc1ccc(Br)c(Cl)c1	.	.	.	?	-30.9
COc1ccccc1N1CCN(C(=O)c2ccc3c(c2)N(Cc2cc(C)ccc2C)C(=O)c2ccccc2S3(=O)=O)CC1	.	/	.	/	.
O=C(CSCc1cnn(-c2ccccc2)c1-n1cccc1)NCc1cccc(Cl)c1	.	/	.	/	.
O=C1C(=O)N(c2cccc(Cl)c2)C(c2ccccc2[N+](=O)[O-])/C1=C(\O)c1ccccc1 (stereo not given)	.	.	.	.	-51
CCCCOc1ccc(C(=O)Nc2ccc(N3CCN(C)CC3)cc2)cc1	.	.	.	.	-73
COc1ccc(NC(=O)Cn2c(=O)oc3cc(S(=O)(=O)N4CCCC4)ccc32)cc1	.	.	.	.	.
COc1ccc(-c2noc(N3CCC(C(=O)NC(C)c4ccccc4)CC3)n2)cc1 (stereo not given)	.	.	.	.	-34.8
Cc1ccc(-n2nc(C)c3c(C)c(CCC(=O)NCc4ccccc4)c(C)nc32)cc1	/	.	.	82	.
O=C1c2ccccc2NC(c2ccc(O)cc2)N1c1ccccc1 (stereo not given)	.	.	.	.	-75
Oc1ccc(Cc2ncc(C(F)(F)F)cc2Cl)cc1	.	.	.	.	.
CC1CN(S(=O)(=O)c2ccccc2)CC(C)O1 (stereo not given)	.	.	.	.	-35.3
CCOC(=O)c1ccc(-c2ccc(/C=C(\C#N)c3nc4ccc(C)cc4[nH]3)o2)cc1	.	/	270	/	.
Cc1ccc(Cl)cc1N1CCN(C(=O)c2cc(S(=O)(=O)N3CCC(C)CC3)cn2C)CC1	.	/	.	/	.
O=S(=O)(c1ccccc1)c1nnn2c1nc(NCc1ccccc1)c1sccc12	.	/	.	/	.
COc1ccc(C(=O)Nc2cccc(/C(C)=N/NC(=O)c3ccc([N+](=O)[O-])cc3)c2)cc1OC	.	.	.	.	-34
CC(C)(C)c1ccc(C(=O)Nc2ccc(CN3CCS(=O)(=O)CC3)cc2)cc1	.	.	.	.	.
O=C(NCCNC(=O)c1ccccc1)c1ccccc1	.	.	.	.	.
Cc1c(C)c2c(OCC(=O)NCc3cccnc3)cc3c(c2oc1=O)CCC(C)(C)O3	.	.	.	.	.
N#CNC(N)=Nc1cccc(Cl)c1	.	.	.	.	.
COc1cc(C2/C(=C(\O)c3ccc4c(c3)OCCO4)C(=O)C(=O)N2Cc2ccco2)cc(OC)c1OC (stereo not given)	.	.	.	.	-33
CC(=O)NCCN=C(C)c1sc2ccccc2c1O	.	.	.	.	.
COc1ccc(CCC(=O)NNC(=O)c2ccc(F)cc2)cc1	.	.	.	.	-30.0
Cc1cccc(N(CC(=O)Nc2ccccc2C(F)(F)F)S(=O)(=O)c2ccccc2)c1C	.	/	.	/	.
CCOC(=O)c1c(C)[nH]c(C)c1S(=O)(=O)N(C)CC(=O)N1CCN(c2ccccc2OC)CC1	.	/	.	/	.
SMILES	D1 potentiator	TRPV1 potentiator	D1 ag	TRPV1 agonist	D1 antagonist
COc1ccc(N2CCN(C(=O)CCC(=O)N3CCOc4ccc(C)cc43)CC2)cc1	.	.	.	.	-34
CNC(=O)c1csc(-c2ccc(C)cc2)n1	.	.	.	81	.
CC1(C)NC(=O)N(CCCC(=O)Nc2ccc(C(F)(F)F)cc2)C1=O	.	.	.	.	.
CCOC(=O)C1CCN(c2cc(C)nc3c(-c4ccccc4OC)c(C)nn23)CC1	.	/	.	/	.
CC(C(=O)N(C)C1CCS(=O)(=O)C1)N1C(=O)/C(=C/c2ccc(F)cc2)SC1=S (stereo not given)	.	.	.	.	-42
C#CCOCCOCCOCCNc1nc(N2CCN(C(=O)CCCCCCCCCCNC(=O)Cn3cc(C[C@@H](C)O)nn3)CC2)nc(N2CCN(C(=O)CCCCCCCCCCNC(=O)[C@@H](CCC(=O)O)n3cc(CCCCCN)nn3)CC2)n1	.	.	32	.	.
CCOc1c(Cl)cc(CNc2ccc(N3CCCC3)cc2)cc1OC	.	.	.	.	.
O/C(=C\c1ccc2ccccc2n1)c1ccncc1	.	?	45	.	.
